# S1P2 blocker: human S1P2 receptor antagonists, primary screen, cell-based. inhibition, % at 5 µM. cell-based S1P2 antagonist assay, inhibition at 5 uM. 97,000 tested, 0.21% active. Sphingosine 1-phosphate receptor 2 (Homo sapiens), O95136; in the data active means inhibition above about 45%;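 further: CRE beta-lactamase reporter cells expressing human S1P2 stimulated with S1P; 0% = agonist at EC80 alone and 100% = agonist plus reference antagonist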
# GALR2 ag: GALR2 receptor agonists, primary screen, cell-based; Galanin receptor type 2 (Homo sapiens), O43603; GALR2-expressing cells, agonist activation read-out; AID 803, 2007; 140,000 tested, 0.48% active; activation, % (test concentration not listed); in the data active means activation above about 5%, passing the limit was not always enough;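 further: 0% = vehicle buffer wells and 100% = reference agonist at full effect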
# Target sequence (O43603 whole entry, looked up): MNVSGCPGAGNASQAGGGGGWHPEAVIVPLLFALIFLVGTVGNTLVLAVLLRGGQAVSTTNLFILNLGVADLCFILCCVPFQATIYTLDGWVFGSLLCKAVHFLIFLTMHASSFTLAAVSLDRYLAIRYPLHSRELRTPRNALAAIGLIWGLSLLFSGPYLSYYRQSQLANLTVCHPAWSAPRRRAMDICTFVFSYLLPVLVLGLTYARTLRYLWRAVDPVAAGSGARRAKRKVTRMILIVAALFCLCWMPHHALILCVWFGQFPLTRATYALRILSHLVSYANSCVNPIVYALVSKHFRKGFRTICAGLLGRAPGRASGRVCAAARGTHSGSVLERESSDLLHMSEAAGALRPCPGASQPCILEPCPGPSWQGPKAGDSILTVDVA
# S1P2 ag: S1P2 receptor agonists, primary screen, cell-based | Sphingosine 1-phosphate receptor 2 (Homo sapiens), O95136 | activation, % at 4.5 µM | S1P2-expressing cell line, agonist reporter read-out | 97,000 tested, 0.46% active; in the data active means activation above about 16%;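 further: 0% = vehicle low control and 100% = maximal reference agonist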
# GALR2 blocker: GALR2 antagonists in receptor-expressing cells, primary screen; Galanin receptor type 2 (Homo sapiens), O43603; AID 828, 2007; inhibition, % at 4 µM; antagonist mode; 140,000 tested, 0.39% active; in the data active means inhibition above about 27%;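 further: cells stimulated with galanin 1-16 at roughly its EC80; 0% = agonist challenge control and 100% = basal control without agonist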
# * marks the source's active call; other numbers are inactive results; . = no result given. In the library only some 1.2% were active in any assay of this set; here they are far more common.
SMILES,S1P2 blocker,GALR2 ag,S1P2 ag,GALR2 blocker
CCCCC(c1nnnn1CCOC)N1CCN(c2cccc(OC)c2)CC1 (configuration not stated),.,-1.4,.,1.8
CCc1ccc2nc(Nc3nc(COC)cc(=O)[nH]3)nc(C)c2c1,-19.3,-1.3,19.3*,-1.5
O=C(Cc1ccccc1)N/N=C/c1ccc(-c2ccc([N+](=O)[O-])cc2)o1,.,0.8,.,5.5
CCCCCCc1nc2ccccc2c(=O)n1NC(=O)c1c(O)c2cccc3c2n(c1=O)CCC3,0.1,-2.0,-3.5,-6.2
COc1ccc2cc(/C=N/NC(=O)CN(c3ccccc3)S(=O)(=O)c3ccccc3)c(Cl)nc2c1,.,6.5*,.,-2.3
O=C(NCc1ccccc1)c1ccco1,-20.0,-1.4,-1.2,-9.6
CCc1cc(=O)oc2c(CN3CCCC3)c(O)c(Cl)cc12,0.5,1.7,8.9,-12.4
CCN(CC)S(=O)(=O)c1ccc(Oc2ccc(S(=O)(=O)N(CC)CC)cc2)cc1,72.1*,-1.4,-4.4,6.1
Cc1cc(C)n2nc(SCc3cc(=O)n4ccccc4n3)nc2n1,-49.0,-0.6,20.1*,-10.4
C=CCSc1nc2sc(C)c(C)c2c(=O)n1N,.,0.1,.,-5.6
COc1ccc(Cc2nc(C(=O)NCc3ccccc3OC)cs2)cc1,1.0,-1.0,-4.0,3.0
Cc1cc(C)n2cc(CSc3nnnn3-c3ccc(Cl)cc3)nc2n1,-5.5,-0.9,106.4*,5.6
O=C(CCC(=O)N1CCc2ccccc21)Nc1ccccc1,9.8,-2.1,57.6*,6.4
CCCCCCc1cc2cc(-c3nnc(-c4ccccc4O)o3)c(=O)oc2cc1O,.,17.7*,.,12.8
O=[N+]([O-])c1ccc(N/N=C/c2cn(-c3ccccc3)nc2-c2ccccc2)cc1,67.5*,0.1,-5.6,-2.8
CCOC(=O)c1sc2nccc(N(C)C)c2c1N=CNOCc1c(F)cccc1Cl,-15.9,0.1,32.9*,-16.3
Cc1ccc(CN(CC(=O)N/N=C/c2ccco2)S(=O)(=O)c2ccc(C)cc2)cc1,-17.4,0.6,-4.4,-5.5
CN(C)c1ccc(/C=C2\SC(=O)N(CC(O)Cn3c4ccccc4c4ccccc43)C2=O)cc1 (configuration not stated),.,-1.1,.,-4.7
COc1cc(OC)cc(C(=O)Nn2c(C)nc3ccccc3c2=O)c1,22.5,-1.7,-8.4,-4.3
N#C/C(=C/c1ccc(N2CCCCCC2)o1)c1ccc(Cl)cc1,48.8*,0.1,-5.0,26.6
CCN(CC)c1ccc2cc(NC(=O)CCC(=O)O)c(=O)oc2c1,.,0.2,.,50.1*
COC(=O)c1cn(NC(=O)c2cccc(N(C)C)c2)c(=O)c2ccccc12,5.9,-1.0,-3.3,-9.5
O=C(N/N=C/c1cn(-c2ccccc2)nc1-c1cccs1)c1ccccc1F,.,-1.2,.,13.6
Nc1nc(-c2ccccc2)cn1N,4.7,-1.1,-0.7,-16.0
O=C(Cc1cccs1)Nc1ccc(S(=O)(=O)Nc2ncccn2)cc1,12.9,-1.2,-4.5,-1.7
SMILES,S1P2 blocker,GALR2 ag,S1P2 ag,GALR2 blocker
Cc1cc(C)n2cc(CSc3nc4cc(Cl)ccc4o3)nc2n1,-11.3,-1.5,17.2*,-3.2
CCCCC(CC)Cn1c(N)c(C#N)c2nc3ccccc3nc21 (configuration not stated),-61.3,35.1*,50.2*,-14.7
COC(=O)COC(=O)c1ccc(-n2nnnc2SC)cc1,24.6,-1.8,-3.3,5.1
c1cncc(-c2nc(NCC3COc4ccccc4O3)c3ccccc3n2)c1 (configuration not stated),-6.6,-0.9,3.7,5.3
Cc1ccc(C(=O)COC(=O)c2c(C)cc(=O)oc2C)cc1[N+](=O)[O-],.,-0.2,.,-4.4
Cc1nn(-c2nc3ccccc3s2)c(N)c1-c1ccccc1,3.0,-2.8,22.2*,11.4
CCn1c(SCC(=O)NC(=O)Nc2ccc3c(c2)OCCO3)nnc1-c1cccs1,6.4,0.0,-2.1,-4.5
CCC(C)NC(=O)NC(=O)N(C1CCCCC1)S(C)(=O)=O (configuration not stated),23.0,-0.7,-7.3,9.7
O=C(NCc1ccco1)c1cc2ccc(O)cc2oc1=O,-173.8,144.6*,81.7*,-70.0
N=c1c(S(=O)(=O)c2ccc(Cl)cc2)cc2c(=O)n3ccccc3nc2n1CCN1CCOCC1,.,8.3*,.,-0.8
Cc1ccc(C2CC(c3ccccc3)=NN2c2ccccc2)o1 (configuration not stated),.,7.1*,.,-8.7
Cc1ccc(-c2nn3c(C)nnc3s2)cc1NC(=O)c1ccc(-c2ccc(Cl)cc2Cl)o1,.,6.8*,.,-2.6
Cc1ccc(OCC(=O)NNC(=O)C(=O)N2CCCC2)c(C)c1,.,-2.1,.,1.7

# Screening results deposited in PubChem BioAssay by The Scripps Research Institute Molecular Screening Center.
